In all, about 6,200 compounds went through this assay and about 2,900 (47%) were called active. No stated cut-off is given here; in the data, active means inhibition above about 50%; inactive means the rest. So high a share suggests a set chosen from earlier hits. The list shows a part of the results.
Experiment: Mycobacterium tuberculosis growth inhibition, primary screen (AID 1259343)
Conditions: inhibition: at 10 µM, active compounds read high; outcome: 10 uM

Structure (SMILES) | inhibition
CS(=O)(=O)N=C1C=C(S(=O)(=O)c2ccccc2)C(=O)c2ccccc21 | 30.9% (inactive)
CCOc1ccc(Nc2nc(-c3c(C)nc4ccccn34)cs2)cc1 | 61.2% (active)
Cn1c(=NN=CC(Br)=Cc2ccccc2)sc2ccccc21 | 88.2% (active)
COc1ccc(CC2CCN(C(=O)Nc3cccc(F)c3)CC2)cc1 | 74.8% (active)
C=CCN=c1scc(-c2ccccc2)n1N=Cc1ccccn1 | 20.3% (inactive)
COC(C)c1ccc(-c2ccc(NC(=O)CN)c(F)c2)cc1 (stereo not drawn) | 70.7% (active)
CCc1[nH]n(-c2ccc(Cl)c(Cl)c2)c(=O)c1C1=C(N(C)C2CCCCC2)C(=O)N(c2ccccc2F)C1=O | 65.4% (active)
CCOC(=O)c1c(C)nn(-c2ccc(C(=O)NC3CCC(C)CC3)cc2)c1C (stereo not drawn) | 38.6% (inactive)
Cc1cc(=O)[nH]c(-n2nc(C)cc2NC(=O)c2cc(C)oc2C)n1 | 90.8% (active)
CC(C)(C)c1noc(COc2ccc(O)cc2)n1 | 39.8% (inactive)
O=C(c1cc(COc2cccc(C(F)(F)F)c2)on1)N1CCCN(c2ncccn2)CC1 | inactive
Cc1ccsc1/C=C/c1cc(C(F)(F)F)[nH]c(=O)n1 | 36.8% (inactive)
CCCCc1ccc(Nc2nnc(SCC(=O)NCC)s2)cc1 | 83.3% (active)
COCCn1c(SCCc2ccccc2)nc2cc(Cl)ccc2c1=O | 15.5% (inactive)
CC(C)NC(=O)c1ccc(-c2ccc([N+](=O)[O-])cc2Cl)o1 | 37.9% (inactive)
c1csc(-c2noc(CN3CCCC(c4nc5ccccc5o4)C3)n2)c1 (stereo not drawn) | inactive
Cc1cc(S(=O)(=O)NC2CCCCC2C)ccc1Cl (stereo not drawn) | 14.4% (inactive)
NC(=S)NN=Cc1ccc(C2C=CCC2)s1 (stereo not drawn) | 84.9% (active)
O=C1c2cccc(O)c2CCN1Cc1ccc(Cl)cc1 | 58% (active)
Cc1ccc(C(=O)C(C#N)C(=O)C2CCCC(C(F)(F)F)C2)s1 (stereo not drawn) | 101% (active)
CC(C)N1C(=O)c2ccccc2NS1(=O)=O | 72.9% (active)
CNc1cc(C)nc(NCc2cc(C)cc3c(C)c(C)[nH]c23)n1 | 41.1% (inactive)
CN(C(=O)CSc1nc2sc3c(c2c(=O)[nH]1)CCCC3)C1CCCCC1 | 93.2% (active)
CCc1sc(-c2nnc(-c3cccc(OC)c3)o2)cc1C | 52.4% (active)
COC(=O)c1cccc(S(=O)(=O)N(C)Cc2ccc(C)cc2C)c1 | 82.9% (active)
COc1ccccc1CN(C(=O)Nc1ccccc1Cl)C1CC1 | 78.5% (active)

Structure (SMILES) | inhibition
c1ccc(CCc2noc(CN3CCN(c4nc5ccccc5s4)CC3)n2)cc1 | 89.5% (active)
CCc1sc(-c2nnc(CSc3nnc(-c4ccco4)o3)o2)cc1C | -15.2% (inactive)
CNc1cc(C(=O)NS(=O)(=O)c2ccccc2)cc(Cl)n1 | 55.1% (active)
COc1cccc(OC)c1OCCCOc1ccc(Cl)cc1Cl | 89.4% (active)
CC(C)(C)c1ccc(OCCCC(=O)NCc2cn[nH]c2)cc1 | 88% (active)
FC(F)(F)c1nc2n(n1)C(c1ccc(Cl)cc1)C1=C(N2)c2ccccc2OC1 (stereo not drawn) | inactive
CCCOc1ccc(Cn2c(=O)oc3ccc(C)cc32)cc1 | 67.2% (active)
CC1CCN(C(=O)Nc2ccc(Br)cc2)CC1 | 30.1% (inactive)
CC1CCC(NC(=O)COc2ccccc2Br)CC1 (stereo not drawn) | 42.5% (inactive)
CN(C)C=Nc1nc(-c2ccc3ccccc3c2)cs1 | -25.4% (inactive)
O=C(Nc1ccc(C(F)(F)F)cc1Cl)c1cc([N+](=O)[O-])[nH]n1 | 102% (active)
Cc1cc(C(=O)N2CC=C(c3ccc(O)cc3)CC2)c(C)o1 | 15.5% (inactive)
CCCc1nc(N2CC[C@@H](c3ccc4ccccc4c3)[C@H](O)C2)no1 | 23% (inactive)
O=C(c1cc(COc2ccc3c(c2)CCCC3)on1)N1CCC(c2ccncc2)CC1 | 36.6% (inactive)
COCCCNc1ncnc2c1c(-c1ccccc1)cn2-c1ccc(OC)cc1 | 91.3% (active)
N#CC(=CC=Cc1ccc([N+](=O)[O-])o1)c1nc2ccccc2[nH]1 | 101% (active)
COc1ccc(-n2nnnc2SCc2ccc(C#N)cc2)cc1 | 82.8% (active)
O=c1cc(-c2ccc(F)cc2)[nH]n1-c1nc2ccccc2[nH]1 | 75.6% (active)
Clc1ccc2nc(SCc3nnc(C4CCC4)o3)[nH]c2c1 | 16.7% (inactive)
CCCSc1nnc(-c2c(Cl)c(CC)nn2C)s1 | 52.5% (active)
COc1ccc(OCc2cc(C(=O)N3CCCCCC3)no2)c(Cl)c1 | 42% (inactive)
O=c1nc(SCc2cccc(C(F)(F)F)c2)nc2ccccn12 | -26.8% (inactive)
COc1ccc(CC(=O)Nc2cc(C)nn2-c2nc3c(c(=O)[nH]2)CCC3)cc1OC | 101% (active)
c1cncc(COC2CCCN(Cc3nc(-c4ccc5c(c4)OCO5)no3)C2)c1 (stereo not drawn) | 75.8% (active)
O=C(Nc1ccc(Oc2ccccc2F)cc1)C1CCN(C(=O)C2CCCCO2)CC1 (stereo not drawn) | 88.7% (active)
C(=NOCc1ccc(CON=Cc2ccccc2)cc1)c1ccccc1 | 16.2% (inactive)

Structure (SMILES) | inhibition
Cc1cc(=O)[nH]c(-n2nc(C)cc2N)n1 | 101% (active)
O=C(OCC1CC2CCC1C2)C(c1ccccc1)n1cccn1 (stereo not drawn) | 92.2% (active)
C(=Cc1ccccc1)C=NNc1nn[nH]n1 | 86.6% (active)
COc1cccc(CC2(CO)CCCN(C(=O)Nc3cccc(C(F)(F)F)c3)C2)c1 (stereo not drawn) | 11% (inactive)
C=CCn1c2ccc(Br)cc2c2nc3ccccc3nc21 | -22.9% (inactive)
Cc1cc(=O)[nH]c(-n2nc(C)cc2NC(=O)C2CC2)n1 | 100% (active)
O=C(C=Cc1ccco1)Nc1sc2c(c1C(=O)O)CCCC2 | 8.18% (inactive)
CC(=O)CSc1nc(C)nc2sc3c(c12)CCCC3 | 10% (inactive)
Cc1cccc(OCCN(C)c2cnn(-c3ccc(F)cc3F)c(=O)c2Cl)c1 | 14.4% (inactive)
COc1ccc(C(=O)C2CCCN(Cc3nc(-c4ccc(F)cc4)cs3)C2)c(OC)c1 (stereo not drawn) | 31.3% (inactive)
Oc1ccc(C=NNc2ncnc3scc(-c4ccccc4)c23)c(O)c1 | 12.7% (inactive)
NC(=O)Cc1csc(Nc2ccc(OC(F)(F)F)cc2)n1 | 73.5% (active)
O=C(NCCc1ccccc1Cl)c1cccc2ccnn12 | 44.4% (inactive)
CN(Sc1ccccc1[N+](=O)[O-])c1ccccc1 | 30.9% (inactive)
O=C(NC(=S)NCc1ccccc1)C1CCCCC1 | -4.74% (inactive)
CCN1C(=Cc2ccc3cc(C)ccc3[n+]2CC)Sc2ccccc21 | 56.1% (active)
COC(=O)Cc1ccc(C(=O)CCl)s1 | 92.5% (active)
CCOC(=O)C1(Cc2cccc(OC)c2)CCN(CC#Cc2ccccc2)CC1 | 28.5% (inactive)
CN(NC(=O)CC(=O)NN(C)C(=S)c1ccccc1)C(=S)c1ccccc1 | 102% (active)
CCOC(=O)Cc1csc(NC(=O)c2csc(-c3cc4ccccc4[nH]3)n2)n1 | 65.7% (active)
NC1=NN(c2ccccc2)CC1 | 82.6% (active)
O=C(Nc1cccc(/C=C/c2ccccn2)c1)C1CCCC1 | 97.1% (active)
COc1ccc(CC(=O)N2CCC(c3nc(-c4ccc(Cl)cc4F)no3)CC2)cc1 | 89% (active)
CCCc1cc(=O)n2[nH]cc(-c3ccccc3)c2n1 | 11.4% (inactive)
O=C(O)c1cc(-c2cccc(F)c2)n2nc(-c3ccccc3)cc2n1 | 34.3% (inactive)
CN(C)S(=O)(=O)Oc1ccc(C(=O)c2ccccc2)cc1 | 51.1% (active)

Structure (SMILES) | inhibition
CC(CNC(=O)CCc1nnc(CCC2CCCCC2)o1)c1ccccc1 (stereo not drawn) | 57.9% (active)
COc1ccc2cc(C(=O)C3CCCN(Cc4cccc(C)n4)C3)ccc2c1 (stereo not drawn) | 42.4% (inactive)
N#CC1(NC(=O)c2cnc(-c3ccc4c(c3)OCO4)s2)CCCC1 | 86.4% (active)
CCOC(=O)C1(Cc2cccc(Cl)c2)CCCN(C(=O)CCC(F)(F)F)C1 (stereo not drawn) | -43.9% (inactive)
c1ccc(OCCSc2nnc3sc4ccccc4n23)cc1 | 40.3% (inactive)
CC(=NNc1ncc(Cl)cc1Cl)c1ccc(Cl)s1 | 30.7% (inactive)
CC1(C)[C@H]2CC[C@@H](CNC(=O)c3cc(=O)n(-c4ccccc4)[nH]3)[C@@H]1C2 | 23.3% (inactive)
CC(C(N)=O)N1CCC(c2nc3cc(Cl)ccc3s2)CC1 (stereo not drawn) | 38% (inactive)
c1ccc(-c2cnc(CN3CCSc4ccccc43)o2)cc1 | 26% (inactive)
CC/C=C(/C)C(=O)Nc1ccc(-n2nccn2)cc1 | 96.5% (active)
O=C(CCC1CCCCC1)Nc1ccc(-n2cccn2)cc1 | 37.5% (inactive)
CC(=O)N1CCc2cc(-c3nc(COc4ccccc4)sc3C)ccc21 | 37.8% (inactive)
CC(Cc1cnccn1)NC(=O)CCc1nnc(CCC2CCCCC2)o1 (stereo not drawn) | 33.8% (inactive)
Cc1ccc(-c2c(N)n[nH]c2C(F)(F)F)cc1 | 32% (inactive)
OC(c1cc(F)cc(Cl)c1)c1ncc(-c2ccc(Cl)cc2)[nH]1 (stereo not drawn) | 86.1% (active)
Clc1ccc2nc(Cl)c3nnnn3c2c1 | 102% (active)
Cc1cccc(OC(C)C(=O)Nc2nc(C(C)C)cs2)c1 (stereo not drawn) | 29.5% (inactive)
O=C1CSC(=NN=C2NC(=O)C(CC(=O)Nc3ccc(Br)cc3)S2)N1 (stereo not drawn) | 18.9% (inactive)
c1ccc2oc(N3CCN(Cc4ccc(C5CCCO5)s4)CC3)nc2c1 (stereo not drawn) | 90.8% (active)
NC(=O)COc1ccc(C(=O)N2CCc3sccc3C2)cc1 | 67% (active)
CCc1ccsc1CNC(=O)c1sccc1Br | 24.1% (inactive)
CCC(C)C(=O)Nc1nc(-c2ccc(Cl)cc2)c(C)s1 (stereo not drawn) | 70.1% (active)
O=C(Nc1cccc(N2CCOC2=O)c1)C1CC(c2ccccc2)=NO1 (stereo not drawn) | 83.1% (active)
O=[N+]([O-])c1ccc(Cl)c(S(=O)(=O)Oc2cccc3ccccc23)c1 | 20.7% (inactive)
CCN(CC)CCNc1nc(C23CC4CC(CC(C4)C2)C3)cs1 | 55.4% (active)

— PubChem BioAssay AID1259343 (VanderVen Lab, College of Veterinary Medicine, Cornell …, 2017)
